# In the supplement of paper PMC8728848:
# This excerpt belongs to a sample that is enriched for the strongest signals.
# B1: CML1 (Coprinopsis cinerea) (protein)
# chain: MAIFHTGSELFIITRGPGKLTLLTWGGLNNLRSVIGAIPTENTGVTKWAVSFSHNYTRFSFIWEGQGEACYQIGNGLTRSPVGRSWSSSSTIHWGSSTVITEDVTSVVPGAVNRDKVTTAYALPDNL
# Columns and labels:
# Assay in all cases: glycan array binding signal (z-score within array); higher = stronger binding
# Conditions in all cases: glycan notation: IUPAC condensed, linker removed
# [1] = molecular target: Fuc(a1-2)Gal(b1-3)GlcNAc
# In short: (§1)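 Glycan array data were curated from 3228 arrays in the Consortium for Functional Glycomics database and kept only where the protein sequence was available. Glycan names were converted to IUPAC-condensed notation, and columns mapping to the same glycan were averaged. The binding signal is a within-array Z-score, averaged across arrays of the same protein sequence at different concentrations or buffers and across linkers. Negative Z-scores can be read as non-binding.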
# [2] = molecular target: Fuc(a1-2)Gal(b1-3)GlcNAc(b1-2)Man(a1-3)[Fuc(a1-2)Gal(b1-3)GlcNAc(b1-2)Man(a1-6)]Man(b1-4)GlcNAc(b1-4)[Fuc(a1-6)]GlcNAc
# In short: as §1
# [3] = molecular target: Fuc(a1-2)Gal(b1-3)GlcNAc(b1-3)Gal(b1-4)Glc
# In short: as §1
# [4] = molecular target: Fuc(a1-2)Gal(b1-3)GlcNAc(b1-3)GalNAc
# In short: as §1
# [5] = molecular target: Fuc(a1-2)Gal(b1-3)GlcNAc6S
# In short: as §1
# [6] = molecular target: Fuc(a1-2)Gal(b1-4)Glc
# In short: as §1
# [7] = molecular target: Fuc(a1-2)Gal(b1-4)Glc6S
# In short: as §1
# [8] = molecular target: Fuc(a1-2)Gal(b1-4)GlcNAc(b1-3)Gal(b1-4)GlcNAc
# In short: as §1
# [9] = molecular target: Fuc(a1-2)Gal3S(b1-4)GlcNAc
# In short: as §1
# [10] = molecular target: Fuc(a1-2)Gal6S(b1-3)GlcNAc6S
# In short: as §1
# [11] = molecular target: Fuc(a1-2)[Gal(a1-3)]Gal(b1-3)GlcNAc
# In short: as §1
# [12] = molecular target: Fuc(a1-2)[Gal(a1-3)]Gal(b1-3)GlcNAc(b1-2)Man(a1-3)[Fuc(a1-2)[Gal(a1-3)]Gal(b1-3)GlcNAc(b1-2)Man(a1-6)]Man(b1-4)GlcNAc(b1-4)[Fuc(a1-6)]GlcNAc
# In short: as §1
# [13] = molecular target: Fuc(a1-2)[Gal(a1-3)]Gal(b1-4)GlcNAc(b1-2)Man
# In short: as §1
# [14] = molecular target: Fuc(a1-2)[Gal(a1-3)]Gal(b1-4)GlcNAc(b1-2)Man(a1-3)[Fuc(a1-2)[Gal(a1-3)]Gal(b1-4)GlcNAc(b1-2)Man(a1-6)]Man(b1-4)GlcNAc(b1-4)GlcNAc
# In short: as §1
# [15] = molecular target: Fuc(a1-2)[Gal(a1-4)]Gal(b1-4)GlcNAc
# In short: as §1
# [16] = molecular target: Fuc(a1-2)[GalNAc(a1-3)]Gal(b1-4)GlcNAc(b1-2)Man
# In short: as §1
# [17] = molecular target: Fuc(a1-2)[GalNAc(b1-3)]Gal
# In short: as §1
# [18] = molecular target: Gal(a1-3)Gal(b1-4)[Fuc(a1-3)]GlcNAc
# In short: as §1
# [19] = molecular target: Gal(a1-4)Gal(b1-4)Glc
# In short: as §1
# [20] = molecular target: Gal(b1-3)Gal(b1-4)GlcNAc
# In short: as §1
# [21] = molecular target: Gal(b1-3)GlcNAc(b1-3)Gal(b1-4)GlcNAc
# In short: as §1
# [22] = molecular target: Gal(b1-3)[Neu5Ac(a2-6)]GalNAc
# In short: as §1
# [23] = molecular target: Gal(b1-4)GlcNAc(b1-2)Man(a1-3)[Gal(b1-4)GlcNAc(b1-2)Man(a1-6)][Gal(b1-4)GlcNAc(b1-4)]Man(b1-4)GlcNAc(b1-4)[Fuc(a1-6)]GlcNAc
# In short: as §1
# [24] = molecular target: Gal(b1-4)GlcNAc(b1-2)Man(a1-3)[GlcNAc(b1-2)Man(a1-6)]Man(b1-4)GlcNAc(b1-4)GlcNAc
# In short: as §1
# [25] = molecular target: Gal(b1-4)GlcNAc(b1-3)Gal(b1-3)GlcNAc
# In short: as §1
# [26] = molecular target: Gal(b1-4)GlcNAc(b1-3)Gal(b1-4)GlcNAc(b1-3)Gal(b1-4)GlcNAc(b1-3)Gal(b1-4)GlcNAc(b1-3)Gal(b1-4)GlcNAc(b1-3)Gal(b1-4)GlcNAc(b1-2)Man(a1-3)[Gal(b1-4)GlcNAc(b1-3)Gal(b1-4)GlcNAc(b1-3)Gal(b1-4)GlcNAc(b1-3)Gal(b1-4)GlcNAc(b1-3)Gal(b1-4)GlcNAc(b1-3)Gal(b1-4)GlcNAc(b1-2)Man(a1-6)]Man(b1-4)GlcNAc(b1-4)GlcNAc
# In short: as §1
# [27] = molecular target: Gal3S(b1-3)[Fuc(a1-4)]GlcNAc
# In short: as §1
# [28] = molecular target: Gal6S(b1-3)GlcNAc6S
# In short: as §1
binder,measurement,setting,value
B1,glycan array binding signal (z-score),[1],5.31
same,glycan array binding signal (z-score),[2],1.34
same,glycan array binding signal (z-score),[3],4.85
same,glycan array binding signal (z-score),[4],3.31
same,glycan array binding signal (z-score),[5],4.12
same,glycan array binding signal (z-score),[6],-0.039
same,glycan array binding signal (z-score),[7],1.38
same,glycan array binding signal (z-score),[8],-0.335
same,glycan array binding signal (z-score),[9],-0.157
same,glycan array binding signal (z-score),[10],3.67
same,glycan array binding signal (z-score),[11],3.51
same,glycan array binding signal (z-score),[12],1.07
same,glycan array binding signal (z-score),[13],-0.329
same,glycan array binding signal (z-score),[14],-0.242
same,glycan array binding signal (z-score),[15],-0.314
same,glycan array binding signal (z-score),[16],-0.348
same,glycan array binding signal (z-score),[17],-0.318
same,glycan array binding signal (z-score),[18],-0.346
same,glycan array binding signal (z-score),[19],-0.322
same,glycan array binding signal (z-score),[20],-0.329
same,glycan array binding signal (z-score),[21],-0.339
same,glycan array binding signal (z-score),[22],-0.338
same,glycan array binding signal (z-score),[23],-0.348
same,glycan array binding signal (z-score),[24],-0.342
same,glycan array binding signal (z-score),[25],-0.326
same,glycan array binding signal (z-score),[26],-0.303
same,glycan array binding signal (z-score),[27],3.48
same,glycan array binding signal (z-score),[28],-0.336
